From PubChem BioAssay AID1920062 (Sanford-Burnham Center for Chemical Genomics, 2024)
The whole screen tested about 370,000 compounds, of which about 400 (0.11%) were called active.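 The calls were made as follows: active = activation at 10 µM reaching about 35% in either raw or pattern-adjusted values (limit read from the data); inactive = the rest.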 Shown is part of a subset that was picked to be rich in actives.

Each compound was assayed against Atrial natriuretic peptide receptor 2 (Homo sapiens) (UniProt P20594) (assay: GC-B stimulated cGMP production enhancers – HEK293 GC-B cells, cGMP TR-FRET, EC30 CNP, primary screen (AID 1920062)). Details: at 10 µM, stronger effect = higher value, 0% at EC30 CNP, 100% saturating CNP.
Sequence of Atrial natriuretic peptide receptor 2 (Homo sapiens) (P20594 whole entry, looked up): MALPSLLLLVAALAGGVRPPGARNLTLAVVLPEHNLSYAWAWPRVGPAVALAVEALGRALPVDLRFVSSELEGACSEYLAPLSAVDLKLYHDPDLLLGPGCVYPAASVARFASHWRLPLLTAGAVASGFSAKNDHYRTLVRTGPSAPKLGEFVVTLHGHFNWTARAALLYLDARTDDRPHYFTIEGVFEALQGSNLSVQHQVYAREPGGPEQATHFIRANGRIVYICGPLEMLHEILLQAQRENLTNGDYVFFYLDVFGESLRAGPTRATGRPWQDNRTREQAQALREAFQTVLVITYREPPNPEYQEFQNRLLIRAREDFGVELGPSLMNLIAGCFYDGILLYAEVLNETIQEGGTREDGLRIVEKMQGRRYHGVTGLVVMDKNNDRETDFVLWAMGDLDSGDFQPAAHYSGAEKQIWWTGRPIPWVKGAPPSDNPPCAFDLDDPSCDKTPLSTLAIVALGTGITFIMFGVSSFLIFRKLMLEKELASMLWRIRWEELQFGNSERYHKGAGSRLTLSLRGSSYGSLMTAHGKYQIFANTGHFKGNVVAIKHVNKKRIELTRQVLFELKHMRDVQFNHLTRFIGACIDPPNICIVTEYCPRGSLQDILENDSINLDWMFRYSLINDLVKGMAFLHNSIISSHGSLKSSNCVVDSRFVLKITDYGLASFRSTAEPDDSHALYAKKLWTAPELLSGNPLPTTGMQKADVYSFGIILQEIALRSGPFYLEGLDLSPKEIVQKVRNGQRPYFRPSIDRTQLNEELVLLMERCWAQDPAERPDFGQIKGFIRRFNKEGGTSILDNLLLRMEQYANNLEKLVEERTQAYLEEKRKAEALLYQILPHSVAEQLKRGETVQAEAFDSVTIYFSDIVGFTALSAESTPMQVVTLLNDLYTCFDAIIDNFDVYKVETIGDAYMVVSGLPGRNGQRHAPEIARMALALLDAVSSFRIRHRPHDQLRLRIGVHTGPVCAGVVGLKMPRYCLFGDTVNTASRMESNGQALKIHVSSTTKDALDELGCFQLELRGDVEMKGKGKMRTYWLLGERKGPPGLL

activation, inactive:
COC(=O)CCNC(=O)c1ccc2[nH]c(C)c(C)c2c1 2.4%
CCc1nn(CCCC(=O)NC(C)c2ccccc2)c(=O)c2cc3occc3n12 (stereo not drawn) -9.68%
COc1ccc(OC)c(Cc2cnc3nc(N)nc(N)c3c2C)c1 -1.38%
Cc1cc(Cl)ccc1OCc1nc(-c2ccncc2)no1 -5.32%
O=C(OCCN1C(=O)c2ccccc2C1=O)[C@@H]1CC(O)CN1S(=O)(=O)c1ccccc1[N+](=O)[O-] (stereo partly drawn) -3.1%
COc1ccnc2c1c(=O)n(Cc1cccc(F)c1)c(=O)n2C 9.01%
C[C@@H]1COc2cccc(N3CCCC3)c2S(=O)(=O)N1C 0.41%
CCC/C(C)=N\Nc1nc2c(c(=O)n(C)c(=O)n2C)n1C -1.79%
Cc1cccc(NC(=S)N2CCCC(c3nc4ccccc4[nH]3)C2)c1 (stereo not drawn) 0.09%
C[C@@H]1CN([C@@H](C)CO)C(=O)CCCn2nncc2CO[C@H]1CN(C)Cc1ccc(C(F)(F)F)cc1 -5.26%
CC(NCc1nc2ccccc2n1C)C12CC3CC(CC(C3)C1)C2 (stereo not drawn) -3.22%
O=C(CCCN1C(=O)C2C3C=CC(C3)C2C1=O)N1CCN(c2ccccc2)CC1 (stereo not drawn) 6.38%
CC(=O)Nc1ccc(NC(=O)CSc2nnnn2-c2ccccc2F)cc1 -2.78%
CC(=O)Nc1ccc(S(=O)(=O)NC2(C(F)(F)F)C(=O)Nc3c2c(=O)[nH]c(=O)n3Cc2ccccc2)cc1 (stereo not drawn) -0.18%
CC(C)COC(=O)c1ccc(NC(=O)C2C3C=CC(C3)C2C(=O)O)cc1 (stereo not drawn) 6.16%
CC1=NN(C(=O)Cc2ccc(C)cc2)C(O)(c2cccnc2)C1 (stereo not drawn) -0.71%
Cn1c(=O)c2c(nc(N/N=C/c3cccs3)n2Cc2ccc(Br)cc2)n(C)c1=O 23.1%
COC(=O)c1ccc2nc(-c3ccc(C)cc3)c(Cc3ccc(OC)cc3C)n2c1 17.2%
CC1(C)O[C@@H]2[C@H](O1)[C@@H](COS(=O)(=O)O)O[C@H]2n1cnc2c(=O)[nH]cnc21 9.84%
CN(Cc1cccnc1)C(=O)c1cc(COc2ccc3ncccc3c2)on1 0.47%
CS(=O)(=O)N(CC(=O)Nc1ccc(F)cc1)C1CCCCC1 0.74%
CC(=O)C1(C(=O)Nc2nccs2)CC(c2ccccc2C(F)(F)F)=NO1 (stereo not drawn) 1.69%
CCn1c(/C=C/Nc2ccccc2)[n+](CC)c2ccc(C(=O)OCC(F)(F)F)cc21 -2.59%
CCN(C(=O)COC(=O)c1ccc(COc2ccc3c(C)cc(=O)oc3c2)cc1)C1CCS(=O)(=O)C1 (stereo not drawn) -1.49%
O=C(NCc1ccncc1)C1CCCN(S(=O)(=O)c2ccc(Br)cc2)C1 (stereo not drawn) -0.66%
COC(=O)c1ccc2nc(-c3ccc(OC)c(OC)c3)c(Cc3ccccc3)n2c1 20.9%
CC1(C)OC(=O)C2=C(C[C@@H](C3CC3)O[C@H]2CCc2cccc(Cl)c2)O1 3.35%
COc1ccccc1NC(=O)CSc1nnc(Cn2nnc(-c3ccccc3)n2)n1-c1ccccc1 -7.79%
CC(C)[C@H](NC(=O)c1ccc(F)cc1)C(=O)OCC(=O)NC(=O)c1cccn1C -6.93%
CCCN=C1NC(=O)C(CC(=O)NCCc2ccc(OC)c(OC)c2)S1 (stereo not drawn) -2.43%
CCN(CC)C(=O)C(=O)c1cn(CC(=O)NCc2ccc3c(c2)OCO3)c2ccccc12 -1.28%
O=S1(=O)c2c(cccc2N2CCCCC2)O[C@H](COCc2ccccc2)CN1C1CC1 2.03%
Cc1cccc(C(=O)NC2CCN(CC(=O)Nc3cccc(Cl)c3)CC2)c1 1.44%
CC(CCc1ccc(O)cc1)NCc1ccc(Cl)cc1Cl (stereo not drawn) -2.85%
CC(=O)c1cccc(NC(=O)CN2C(=O)c3cccnc3Oc3ccc(Cl)cc32)c1 -2.67%
COC(=O)[C@@]12CCCCC3=C1N(CCC3)C(=O)[C@H]2CC(=O)NCc1cccc2ccccc12 -3.99%
COc1ccc(S(=O)(=O)N2CCOCC2)cc1NC(=O)CSc1cc(C)ccc1C -3.41%
O=C(NNC(=S)Nc1ccc(F)cc1)[C@H]1C[C@@H]1c1ccccc1 2.74%
CCCCn1c(N)c(N2CCOCC2)c(=O)n(CC(=O)NCCc2ccccc2)c1=O 0.41%
O=C(CCCCCCCC(=O)N1CCCCC1)N1CCCCC1 2.66%
O=C(Nc1ccc(Br)cc1)c1cccc(NC(=O)C2C3CC4OC(=O)C2C4C3)c1 (stereo not drawn) -4.37%
O=C(CCCCCN1C(=O)C2C3C=CC(C3)C2C1=O)Nc1ccccn1 (stereo not drawn) 9.16%
CC(=O)C[C@H](O)CC(=O)[C@@H]1OC(=O)[C@@H](C)C/C=C\Cc2ccccc21 5.5%
O/N=C(\c1ccc2c(c1)OCCO2)C1CCCCC1 0.81%
Cn1c(=O)c2c(SCC(=O)NCC3CCCO3)nc(CC(C)(C)C)nc2n(C)c1=O (stereo not drawn) 4.44%
CC1CCCCC12NC(=O)N(CC(=O)Nc1ccc(S(=O)(=O)Nc3ncccn3)cc1)C2=O (stereo not drawn) 1.08%
COc1ccccc1C(=O)C(O)c1ccccc1OC (stereo not drawn) 4.06%
Cc1ccccc1NC(=O)COC(=O)c1ccc(Sc2ncn[nH]2)c([N+](=O)[O-])c1 -1.97%
Cc1ccsc1C(=O)NCCc1ccco1 1.1%
CC(C)(C)c1ccc(C(=O)NCC(=O)OCN2C(=O)c3ccccc3C2=O)cc1 -3.65%
O=S(=O)(Cc1nnnn1-c1ccccc1)c1ccccc1 3.43%
Cc1cccc(N(C(=O)Cc2cccs2)C(C(=O)NCc2ccco2)c2ccncc2)c1 (stereo not drawn) -16%

activation, active:
CCCc1nn(C)c2c(=O)[nH]c(-c3cc(S(N)(=O)=O)ccc3OCC)nc12 55%
COc1ccc(CSc2nc(N3CCOCC3)c3c(c2C#N)CC(C)(C)OC3)cc1 48.4%
COC(=O)Cc1c(-c2[nH]c3ccccc3c2CC(=O)OC)[nH]c2ccccc12 36.5%
COC(=O)c1ccc2nc(-c3ccc(F)cc3)c(Cc3ccc(C)cc3)n2c1 41.9%
O=C(NCCc1ccco1)c1nn(Cc2ccccc2)c(=O)c2ccccc12 49.5%
COc1cc(/C=C2/C(=O)ON=C2C)ccc1OCc1ccccc1F 37.2%
